# Assay results as given in the supplement of paper PMC8728848.
# The full list was thinned out, with the strongest signals kept by preference.
# B1: Gal 8 (Mus musculus), Q9JL15 (protein)
# chain: MGGSHHHHHHGMASMLSLNNLQNIIYNPIIPYVGTITEQLKPGSLIVIRGHVPKDSERFQVDFQLGNSLKPRADVAFHFNPRFKRSSCIVCNTLTQEKWGWEEITYDMPFRKEKSFEIVFMVLKNKFQVAVNGRHVLLYAHRISPEQIDTVGIYGKVNIHSIGFRFSSASALPHTLGDLQSMETSALGLTQINRENIQKPGKLQLSLPFEARLNASMGPGRTVVIKGEVNTNARSFNVDLVAGKTRDIALHLNPRLNVKAFVRNSFLQDAWGEEERNITCFPFSSGMYFEMIIYCDVREFKVAINGVHSLEYKHRFKDLSSIDTLSVDGDIRLLDVRSW
# Legend:
# Experiment in all cases: glycan array binding signal (z-score within array); higher = stronger binding
# Details in all cases: glycan notation: IUPAC condensed, linker removed
# [1] = molecular target: Gal(b1-4)GlcNAc(b1-3)Gal(b1-4)GlcNAc(b1-3)Gal(b1-4)GlcNAc(b1-3)Gal(b1-4)GlcNAc(b1-2)[Gal(b1-4)GlcNAc(b1-3)Gal(b1-4)GlcNAc(b1-3)Gal(b1-4)GlcNAc(b1-3)Gal(b1-4)GlcNAc(b1-6)]Man(a1-6)[Gal(b1-4)GlcNAc(b1-3)Gal(b1-4)GlcNAc(b1-3)Gal(b1-4)GlcNAc(b1-3)Gal(b1-4)GlcNAc(b1-2)Man(a1-3)]Man(b1-4)GlcNAc(b1-4)[Fuc(a1-6)]GlcNAc
# How it was run: (§1)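 Negative Z-scores can be read as non-binding. The Z-score is calculated within each array and then averaged across arrays of one protein sequence at different concentrations or buffers and across linkers. Arrays, 3228 in all, were curated from the Consortium for Functional Glycomics database and kept only where the protein sequence was available.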
# [2] = molecular target: Gal(b1-4)GlcNAc(b1-3)Gal(b1-4)GlcNAc(b1-3)Gal(b1-4)GlcNAc(b1-3)Gal(b1-4)GlcNAc(b1-3)Gal(b1-4)GlcNAc(b1-2)Man(a1-3)[Gal(b1-4)GlcNAc(b1-3)Gal(b1-4)GlcNAc(b1-3)Gal(b1-4)GlcNAc(b1-3)Gal(b1-4)GlcNAc(b1-3)Gal(b1-4)GlcNAc(b1-2)Man(a1-6)]Man(b1-4)GlcNAc(b1-4)GlcNAc
# How it was run: as §1
# [3] = molecular target: Gal(b1-4)GlcNAc(b1-3)Gal(b1-4)GlcNAc(b1-3)Gal(b1-4)GlcNAc(b1-3)Gal(b1-4)GlcNAc(b1-3)Gal(b1-4)GlcNAc(b1-2)Man(a1-3)[Gal(b1-4)GlcNAc(b1-3)Gal(b1-4)GlcNAc(b1-3)Gal(b1-4)GlcNAc(b1-3)Gal(b1-4)GlcNAc(b1-3)Gal(b1-4)GlcNAc(b1-2)Man(a1-6)]Man(b1-4)GlcNAc(b1-4)[Fuc(a1-6)]GlcNAc
# How it was run: as §1
# [4] = molecular target: Gal(b1-4)GlcNAc(b1-3)Gal(b1-4)GlcNAc(b1-3)Gal(b1-4)GlcNAc(b1-3)Gal(b1-4)GlcNAc(b1-3)Gal(b1-4)GlcNAc(b1-3)Gal(b1-4)GlcNAc(b1-2)Man(a1-3)[Gal(b1-4)GlcNAc(b1-3)Gal(b1-4)GlcNAc(b1-3)Gal(b1-4)GlcNAc(b1-3)Gal(b1-4)GlcNAc(b1-3)Gal(b1-4)GlcNAc(b1-3)Gal(b1-4)GlcNAc(b1-2)Man(a1-6)]Man(b1-4)GlcNAc(b1-4)GlcNAc
# How it was run: as §1
# [5] = molecular target: Gal(b1-4)GlcNAc(b1-3)Gal(b1-4)GlcNAc(b1-3)[Gal(b1-4)GlcNAc(b1-3)Gal(b1-4)GlcNAc(b1-6)]GalNAc
# How it was run: as §1
# [6] = molecular target: Gal(b1-4)GlcNAc(b1-6)GalNAc
# How it was run: as §1
# [7] = molecular target: Gal3S(b1-4)Glc6S
# How it was run: as §1
# [8] = molecular target: Gal3S(b1-4)[Fuc(a1-3)]Glc6S
# How it was run: as §1
# [9] = molecular target: Gal6S(b1-4)Glc
# How it was run: as §1
# [10] = molecular target: GalNAc(b1-4)GlcNAc(b1-2)Man(a1-3)[GalNAc(b1-4)GlcNAc(b1-2)Man(a1-6)]Man(b1-4)GlcNAc(b1-4)GlcNAc
# How it was run: as §1
# [11] = molecular target: GlcNAc(b1-3)Gal(b1-4)GlcNAc
# How it was run: as §1
# [12] = molecular target: GlcNAc(b1-3)Gal(b1-4)GlcNAc(b1-3)Gal(b1-4)GlcNAc
# How it was run: as §1
# [13] = molecular target: GlcNAc(b1-3)Gal(b1-4)GlcNAc(b1-3)Gal(b1-4)GlcNAc(b1-3)Gal(b1-4)GlcNAc(b1-3)Gal(b1-4)GlcNAc(b1-2)Man(a1-3)[GlcNAc(b1-3)Gal(b1-4)GlcNAc(b1-3)Gal(b1-4)GlcNAc(b1-3)Gal(b1-4)GlcNAc(b1-3)Gal(b1-4)GlcNAc(b1-2)Man(a1-6)]Man(b1-4)GlcNAc(b1-4)[Fuc(a1-6)]GlcNAc
# How it was run: as §1
# [14] = molecular target: GlcNAc(b1-3)Gal(b1-4)GlcNAc(b1-3)Gal(b1-4)GlcNAc(b1-3)GalNAc
# How it was run: as §1
# [15] = molecular target: GlcNAc(b1-4)GlcNAc(b1-4)GlcNAc(b1-4)GlcNAc(b1-4)GlcNAc
# How it was run: as §1
# [16] = molecular target: Man(a1-6)Man
# How it was run: as §1
# [17] = molecular target: Neu5Ac(a2-3)Gal(b1-3)GlcNAc(b1-2)Man(a1-3)[Neu5Ac(a2-3)Gal(b1-3)GlcNAc(b1-2)Man(a1-6)]Man(b1-4)GlcNAc(b1-4)GlcNAc
# How it was run: as §1
# [18] = molecular target: Neu5Ac(a2-3)Gal(b1-4)GlcNAc
# How it was run: as §1
# [19] = molecular target: Neu5Ac(a2-3)Gal(b1-4)GlcNAc(b1-3)Gal(b1-4)[Fuc(a1-3)]GlcNAc
# How it was run: as §1
# [20] = molecular target: Neu5Ac(a2-3)Gal(b1-4)GlcNAc(b1-3)GalNAc
# How it was run: as §1
# [21] = molecular target: Neu5Ac(a2-6)Gal
# How it was run: as §1
# [22] = molecular target: Neu5Ac(a2-6)Gal(b1-4)GlcNAc(b1-2)Man
# How it was run: as §1
# [23] = molecular target: Neu5Ac(a2-6)Gal(b1-4)GlcNAc(b1-2)[Neu5Ac(a2-6)Gal(b1-4)GlcNAc(b1-4)]Man(a1-3)[GlcNAc(b1-4)][Neu5Ac(a2-6)Gal(b1-4)GlcNAc(b1-2)[Neu5Ac(a2-6)Gal(b1-4)GlcNAc(b1-6)]Man(a1-6)]Man(b1-4)GlcNAc(b1-4)GlcNAc
# How it was run: as §1
# [24] = molecular target: Neu5Ac(a2-6)GlcNAc(b1-4)GlcNAc(b1-4)GlcNAc
# How it was run: as §1
# [25] = molecular target: Neu5Ac(a2-8)Neu5Ac(a2-3)Gal(b1-3)GalNAc(b1-4)[Neu5Ac(a2-3)]Gal(b1-4)Glc
# How it was run: as §1
# [26] = molecular target: Neu5Ac(a2-8)Neu5Ac(a2-8)Neu5Ac(a2-3)[Gal(b1-3)GalNAc(b1-4)]Gal(b1-4)Glc
# How it was run: as §1
# [27] = molecular target: Neu5Gc(a2-3)Gal(b1-3)[Fuc(a1-4)]GlcNAc
# How it was run: as §1
binder,measurement,setting,value
B1,glycan array binding signal (z-score),[1],2.76
same,glycan array binding signal (z-score),[2],3.48
same,glycan array binding signal (z-score),[3],3.61
same,glycan array binding signal (z-score),[4],3.5
same,glycan array binding signal (z-score),[5],-0.063
same,glycan array binding signal (z-score),[6],-0.214
same,glycan array binding signal (z-score),[7],0.566
same,glycan array binding signal (z-score),[8],-0.498
same,glycan array binding signal (z-score),[9],-0.532
same,glycan array binding signal (z-score),[10],-0.195
same,glycan array binding signal (z-score),[11],-0.163
same,glycan array binding signal (z-score),[12],1.11
same,glycan array binding signal (z-score),[13],3.01
same,glycan array binding signal (z-score),[14],0.651
same,glycan array binding signal (z-score),[15],-0.54
same,glycan array binding signal (z-score),[16],-0.51
same,glycan array binding signal (z-score),[17],-0.466
same,glycan array binding signal (z-score),[18],-0.517
same,glycan array binding signal (z-score),[19],-0.215
same,glycan array binding signal (z-score),[20],-0.525
same,glycan array binding signal (z-score),[21],-0.511
same,glycan array binding signal (z-score),[22],-0.548
same,glycan array binding signal (z-score),[23],-0.602
same,glycan array binding signal (z-score),[24],-0.545
same,glycan array binding signal (z-score),[25],0.316
same,glycan array binding signal (z-score),[26],-0.539
same,glycan array binding signal (z-score),[27],-0.514
